# From PubChem BioAssay
# NS1 inh – inhibitors of influenza NS1 protein function; AID 2326; 270,000 compounds, 0.4% hits; Potency, µM (series often up to 46.1 µM), inactives show at the top dose activity, positive = more growth; calls by dose curve; note: potency is the fitted concentration of half-maximal effect; actives are rising curves; nearly all actives have a fitted effect of over 50% in size
#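 Growth recovery, yeast-based: influenza A NS1 expressed in S. cerevisiae causes slow growth, and suppressors are detected by OD600. The parent strain without NS1 is used as positive control.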
# Shiga toxin inh – Shiga toxin inhibition. Vero cells, Shiga toxin protein synthesis inhibition reporter. inhibition, % at 38.7 µM. 290,000 compounds, 9.2% hits; in the data active = inhibition mostly above about 28%, no sharp cut-off; inactive = mostly below about 43%; note: 0% is about no effect
# Pf growth 96h – inhibits malaria parasite growth, 96 h; P. falciparum luciferase reporter growth, 96 h; Potency, µM (doses to about 28.7 µM), for the others: at the highest dose activity change, negative = inhibition, actives largely listed as inhibitors; 320,000 compounds, 6.9% hits; AID 504834; note: potency is the fitted concentration of half-maximal effect; % is set by controls: 0 for no effect and ±100 for the full control effect
#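 Readout is luminescence from an integrated firefly luciferase in P. falciparum. Red cells, 2% hematocrit and 0.05% parasitemia final, were cultured with compound through two parasite generations (96 hours) at 37 C, 5% CO2.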
# Pf growth 48h – inhibits P. falciparum growth in the first generation, 48 h | Potency, µM (highest dose often 28.7 µM), inactives show at the top dose activity change, negative = inhibition, most hits filed as inhibitors | AID 504832 | P. falciparum luciferase growth in erythrocytes, 48 h | 310,000 compounds, 5.9% hits; note: potency is the fitted concentration of half-maximal effect; % is set by controls: 0 for no effect and ±100 for the full control effect
#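 Erythrocytes infected with P. falciparum carrying an integrated firefly luciferase reporter (2% hematocrit, 0.1% parasitemia final) were exposed to compounds in RPMI 1640 with 0.5% Albumax at 37 C, 5% CO2. Growth inhibition was scored as reduced luminescence.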
# FBPA Giardia inh – inhibitors of Giardia lamblia fructose-1,6-bisphosphate aldolase; purified Giardia FBPA; A8B2U2; Potency, µM (highest dose often 59.6 µM), without a hit: top-dose activity, negative = inhibition, most hits filed as inhibitors; AID 2451; 290,000 compounds, 0.71% hits; note: potency is the fitted concentration of half-maximal effect; % is set by controls: 0 for no effect and ±100 for the full control effect; nearly all actives have a fitted effect of over 55% in size
# Target sequence (A8B2U2 whole entry, looked up): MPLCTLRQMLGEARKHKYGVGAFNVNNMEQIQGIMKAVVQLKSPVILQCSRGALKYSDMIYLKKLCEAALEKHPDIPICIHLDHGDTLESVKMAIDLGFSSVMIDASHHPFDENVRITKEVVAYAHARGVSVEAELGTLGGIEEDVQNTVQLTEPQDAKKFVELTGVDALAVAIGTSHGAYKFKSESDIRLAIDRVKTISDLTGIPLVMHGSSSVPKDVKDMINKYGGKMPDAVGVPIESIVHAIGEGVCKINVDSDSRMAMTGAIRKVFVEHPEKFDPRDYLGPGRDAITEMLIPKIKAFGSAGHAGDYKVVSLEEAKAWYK
#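 Giardia FBPA (40 nM reagent) was preincubated 10 min at RT with compound (up to 57.5 uM final), then substrate plus GAPDH/TPI/NAD/arsenate coupling system with diaphorase/resazurin was added; resorufin fluorescence (525/598 nm) was read after 20 min.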
# Cycloheximide cs – counter-screen for Shiga toxin inhibitors: cycloheximide protein synthesis inhibition; cell reporter, cycloheximide protein synthesis inhibition counterscreen; 300,000 compounds, 12% hits; AID 2314; max response, %; in the data active = max response mostly above about 13%, no sharp cut-off; inactive = mostly below about 14%; note: read at 38.3 µM for the half of the compounds with a filed dose; 0% is about no effect
# An asterisk follows results filed as active; i = inactive; ? = inconclusive; / = no result shown; + = active, no number; ! = repeats disagree; [ ] = another dose, or the depositor's remark. An excerpt weighted towards active compounds, which were near 21% of everything screened. Unless noted, calls come from the whole dose curve; as a rule, active = well fitted curve in the direction sought with a large enough effect; inconclusive = small, poorly fitted or top-dose-only effect, or another doubt; inactive = no such curve, though single readings can be large; an effect the other way counts as inactive or inconclusive.
SMILES,NS1 inh,Shiga toxin inh,Pf growth 96h,Pf growth 48h,FBPA Giardia inh,Cycloheximide cs
COC(=O)c1c(-c2ccccc2)csc1NC1=NS(=O)(=O)c2ccccc21,19%,+,100%,-8%,27%,62*
O=C(c1ccccc1)N1CCCC(c2nc3c(nnn3Cc3ccccc3)c(=O)[nH]2)C1 (stereo not drawn),0%,-7,39%,13µM*,7%,8
O=C(Cc1cn2ccsc2n1)NCc1ccccc1,-1%,7,/,2%,1%,11
COc1ccc(-c2cc3nc(-c4ccccc4)cc(N4CCCC(O)C4)n3n2)cc1 (stereo not drawn),4%,-11,-8%,8.3µM*,-6%,2
Cc1ccc(-n2c(C)cc(C(=O)CN3CCOCC3)c2C)cc1C,/,32,13%,-10%,0%,21
Cc1cc(C)cc(Nc2nc(-c3ccc(S(=O)(=O)N4CCCC4)cc3)cs2)c1,9%,-10,6%,?,-2%,-2
Cc1cc(C)c(NC(=O)CNC(=O)COC(=O)/C=C/c2cccs2)c(C)c1,/,/,4%,13%,/,/
CN(CCc1ccccn1)C(=O)Nc1ccc(C(C)(C)C)cc1,-4%,26,35%,3%,-12%,20*
Cc1ccc(S(=O)(=O)N/N=C/c2ccc(C#N)cc2)cc1,5%,14,?,-12%[0.00184 µM],-20%,-3
Cc1ccccc1C(=O)NNC(=S)NC(=O)c1cccs1,-115%,20,?,?,27%,21*
O=C(NCCCCCCNC(=O)c1ccccc1O)c1ccccc1O,8%,8,?,8.3µM*,6%,10
CC1(C)Oc2ccc3ccc(=O)oc3c2/C(=C/NNC(N)=O)C1=O,8%,-4,25%,-3%,9%,-1
CCCCc1c(C)c2ccc(OCC(C)=O)cc2oc1=O,-73%,100*,15%,47%,-2%,30*
CCc1ccccc1NC(=S)NC1CC2CCCC(C1)N2Cc1cccs1 (stereo not drawn),-2%,2,1.5µM*,8.3µM*,-4%,-3
N#Cc1nc(COc2ccccc2F)oc1N1CCCCCC1,-15%,28*,-5%,-1%,1%,24*
C/C(=N\NC(=O)c1cccc(N/N=C(\C)c2ccco2)c1)c1ccco1,/,90*,7%,0%,-14%,29*
CC(C)(C)NC(=O)COC(=O)c1snc(C(=O)NC2CCCCC2)c1N,-3%,37*,-14%,4%,1%,18*
C=CCN1C(=O)/C(=C2/Sc3ccc(OC)cc3N2CC)SC1=S,14%,/,?,-12%,-6%,-2
CN(c1ccccc1)S(=O)(=O)c1cccc(C(=O)OCC(=O)NCc2ccco2)c1,/,13,?,-15%,11%,12
O=C(/C=C/c1cccc(Cl)c1Cl)OCC(=O)N1CCOCC1,/,/,14%,4%,/,/
Cc1cc(C)cc(NC(=S)N=Nc2c(O)n(C)c3ccc(S(=O)(=O)N4CCOCC4)cc23)c1,12%,-3,?,2.1µM*,-23%,-2
O=C(Nc1nc2ccsc2c(=O)s1)c1ccco1,-102%,97*,27%,40%,0%,27*
CNc1nc(-c2ccoc2)nc2ccccc12,/,/,/,/,-11%,/
O=C(c1cc(N2CCOCC2)c(F)cc1[N+](=O)[O-])N1CCOCC1,19%,-3,?,-12%,4%,2
Cc1ccc(-c2nc(CN(C)C3CCOCC3)c(C)o2)s1,3%,-3,?,38%,2%,9
Cc1ccc(C(=O)Nc2ccncc2)cc1S(=O)(=O)N1CCOCC1,7%,10,?,-27%,/,-1
CN(C(=O)COC(=O)c1cn(C)c2ccccc12)C1CCCCC1,/,/,-46%,-10%,/,/
